This excerpt belongs to a sample that is enriched for hits.
PD-1 reversal: reversal of PD-1 mediated T-cell inhibition; AID 2316; activation, % (concentration not given with the values); primary human CD4 T cells, PD-L1 beads, CellTiter-Glo 96 h; 29,000 tested, under 10 active; call rule not given here;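 note: 0% = median vehicle wells and 100% = positive control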
NOMO-1 viab: STK33 inhibitor candidate reducing NOMO-1 cell viability; NOMO-1 AML viability, CellTiter-Glo luminescence, 72 h; inhibition, % (concentration not given with the values); hit rate 7.5% among 37,000; AID 2330; in the data active = inhibition above about 80%; inconclusive = no clear call, values can overlap the other calls
ROS inducer: inducers of reactive oxygen species in cancer cells | U2OS ROS induction, H2DCF-DA fluorescence | ROS induction (% of piperlongumine), % at 10 µM | hit rate 2% among 46,000; in the data active = ROS induction above about 79%, passing the limit was not always enough; inconclusive = no clear call, values can overlap the other calls;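 note: 0% = DMSO vehicle median and 100% = reference compound median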
* hit, by the source's call; ? = inconclusive; . = no result shown.

SMILES | PD-1 reversal | NOMO-1 viab | ROS inducer
Cc1cccc(-c2nc3ccccc3c(=O)n2OC(=O)c2ccc(C)c(C)c2)c1 | . | . | -21
O=C(CN1C(=O)/C(=C/c2ccccc2)Sc2ccccc21)NC1CCCC1 | . | . | -1
Cc1ccc2c(c1)c(-c1ccccc1)c(-c1ccccc1)n2CC(O)CN1CCN(CCO)CC1 (centres undefined) | -8 | 90* | -2
Cc1ccc(S(=O)(=O)N2CCc3ccccc3C2)cc1 | . | . | 6
C[C@H]1CN([C@@H](C)CO)C(=O)Cc2cc(NC(=O)CCC(F)(F)F)ccc2O[C@H]1CN(C)Cc1ccc(-c2ccccc2)cc1 | . | 31 | 3
O=C(Nc1ccc(C(F)(F)F)cc1)c1ccc2c(c1)CCO2 | . | . | -3
C[C@H]1CN([C@@H](C)CO)C(=O)Cc2cc(NS(=O)(=O)c3ccc(Cl)cc3)ccc2O[C@@H]1CN(C)CC1CCCCC1 | . | 120* | 21
COC(=O)c1cc2oc3ccccc3c2n1CC(=O)NCCC1=CCCCC1 | . | . | 2
Cc1noc(C)c1NC(=O)N(C)C[C@H]1Oc2ccc(NC(=O)Nc3ccc(F)cc3)cc2C(=O)N([C@H](C)CO)C[C@@H]1C | 1 | 6 | 82*
CCCCN(C1=NC2CS(=O)(=O)CC2S1)c1ccc(Cl)cc1 (centres undefined) | . | . | -5
Cc1ccc(C(=O)CC2(O)C(=O)N(Cc3cccc4ccccc34)c3ccccc32)o1 (centres undefined) | . | 36 | .
C[C@H]1CN([C@@H](C)CO)C(=O)c2cccc(NC(=O)Nc3ccc(C(F)(F)F)cc3)c2O[C@@H]1CN(C)C(=O)Nc1cccc2ccccc12 | . | 102* | 9
Cc1ccc(S(=O)(=O)N(C)C[C@@H]2OCCCC[C@@H](C)Oc3ccc(NS(=O)(=O)c4ccc(Cl)cc4)cc3C(=O)N([C@H](C)CO)C[C@@H]2C)cc1 | 0 | 52 | 111*
C[C@@H]1CN([C@H](C)CO)C(=O)c2cccc(NC(=O)NC3CCCCC3)c2O[C@H]1CN(C)Cc1ccccc1 | -6 | 115* | 6
Cc1cccc(OCC(=O)Nc2c(C(=O)Nc3cccc(F)c3)oc3ccccc23)c1 | . | . | -1
C[C@@H]1CN([C@H](C)CO)C(=O)c2cccc(NC(=O)Nc3ccc(C(F)(F)F)cc3)c2O[C@H]1CN(C)C(=O)Nc1cccc2ccccc12 | . | 83* | 20
COc1ccc(S(=O)(=O)N(C)C[C@@H]2Oc3ccc(NC(=O)Nc4ccccc4)cc3CC(=O)N([C@@H](C)CO)C[C@@H]2C)cc1 | -1 | 21 | 112*
C[C@@H]1CCCCO[C@H](CN(C)Cc2ccc(C(F)(F)F)cc2)[C@@H](C)CN([C@H](C)CO)C(=O)c2cc(NC(=O)c3ccccc3)ccc2O1 | -2 | 53 | 48
CC(=O)Oc1ccccc1C(=O)N1CCc2ccccc21 | . | . | 11
C[C@@H]1CCCCO[C@@H](CN(C)Cc2ccc(Cl)c(Cl)c2)[C@@H](C)CN([C@H](C)CO)C(=O)c2cc(NC(=O)Nc3cccc4ccccc34)ccc2O1 | 2 | 45 | -4
S=C(CC(=S)N1CCOCC1)N1CCOCC1 | 1 | 86* | 11
COc1cccc2c1C(=O)c1c(O)c3c(c(O)c1C2=O)C[C@@](O)(C(C)=O)C[C@@H]3O[C@H]1C[C@H](N)[C@H](O)[C@H](C)O1 | . | 121* | 141*
CCOc1ccc(-c2nc3ccc(-c4nc5ccc(N6CCN(C)CC6)cc5[nH]4)cc3[nH]2)cc1 | . | 116* | -5
CO[C@@H]1C=C[C@@]23c4cc5c(cc4CN(CC2O)[C@H]3C1)OCO5 (some centres undefined) | -1 | 113* | 7
C[C@@H]1CCCCO[C@H](CN(C)S(=O)(=O)c2ccccc2)[C@@H](C)CN([C@H](C)CO)C(=O)c2cc(NC(=O)c3ccncc3)ccc2O1 | -2 | 22 | 1
SMILES | PD-1 reversal | NOMO-1 viab | ROS inducer
CCOC(=O)c1sc(COc2ccc(C(C)(C)C)cc2)nc1C | . | . | 10
C[C@@H]1CN([C@@H](C)CO)C(=O)Cc2cc(NC(=O)C3CC3)ccc2O[C@@H]1CN(C)Cc1ccc(C(=O)Nc2ccccc2N)cc1 | 0 | 82* | -5
Cc1ccc(NC(=O)CSc2nc(-c3ccccc3)c(-c3ccccc3)[nH]2)c(C)c1 | . | 2 | .
CCC(C)c1ccc(NC(=O)c2ccc(N(CC)CC)cc2)cc1 (centres undefined) | 1 | 120* | 54
N#Cc1c(NC(=O)C(F)(F)F)sc2c1CCCC2 | . | . | -2
COC(=O)c1c(NC(=S)NC(=O)c2ccccc2)sc2c1CCCC2 | . | . | -9
O=C(CCc1ccccc1)c1c(O)cc(O)cc1O | 1 | -8 | 7
O=C(CC1CCCCC1)Nc1ccc2nc3n(c(=O)c2c1)CCCCC3 | . | . | -1
O=c1c2cc3c(cc2[nH]c(=S)n1CCc1ccccc1Cl)OCO3 | . | . | -9
CC(C)NC(=O)Nc1ccc2c(c1)CC(=O)N([C@@H](C)CO)C[C@@H](C)[C@@H](CN(C)Cc1ccc(-c3ccccc3)cc1)O2 | 0 | 94* | 31
CCN(C(C)=O)c1ccccc1C | . | . | 0
COC(=O)COc1cccc(NC(=O)c2ccc(NC(=O)c3ccco3)cc2)c1 | -5 | 110* | ?
O=C(CC(C(=O)O)n1ccnc1)c1ccc(C2CCCCC2)cc1 (centres undefined) | . | . | 12
c1ccc(-c2nc(N3CCCCCC3)c3ccccc3n2)cc1 | . | . | 65
C=C(C)C(=O)OC1CC(CO)CCC/C(CO)=C\C2OC(=O)C(=C)C21 (centres undefined) | . | . | 22
COc1ccc(S(=O)(=O)Nc2ccc3c(c2)C(=O)N([C@H](C)CO)C[C@H](C)[C@H](CN(C)Cc2ccc(C(F)(F)F)cc2)OCCCC[C@@H](C)O3)cc1 | -2 | 105* | 66
C[C@@H]1CN([C@@H](C)CO)C(=O)Cc2cc(NC(=O)Nc3ccc(F)cc3)ccc2O[C@@H]1CN(C)Cc1ccc(C(=O)Nc2ccccc2N)cc1 | 1 | 113* | ?
CCc1cccc(C)c1NC(=O)CCC(=O)N1CCOc2ccccc21 | . | . | -9
C[C@@H]1CN([C@@H](C)CO)C(=O)Cc2cc(NS(=O)(=O)c3ccc(F)cc3)ccc2O[C@@H]1CN(C)CC1CCCCC1 | -3 | ? | -2
COC(=O)C1=CN(C2CC2)C=C(C(=O)OC)C1c1ccccc1 | -1 | 48 | -1
CCN1C(=O)C2(c3ccccc31)c1c(oc3ccccc3c1=O)C(=O)N2CCO (centres undefined) | . | . | -10
C[C@@H]1CN([C@H](C)CO)C(=O)c2cccc(NC(=O)C3CCCCC3)c2O[C@@H]1CN(C)Cc1ccc(Oc2ccccc2)cc1 | -2 | 25 | 54
COc1ccc(S(=O)(=O)N(C)C[C@H]2OCCCC[C@@H](C)Oc3ccc(NC(=O)NC4CCCCC4)cc3C(=O)N([C@H](C)CO)C[C@@H]2C)cc1 | 3 | 24 | 34
CCOC(=O)c1sc(C)c2c(=O)n(Cc3ccccc3)c(C)nc12 | . | . | 53
O=C(CSCc1cnn(-c2ccccc2)c1-n1cccc1)Nc1ccccc1Br | . | . | 5
SMILES | PD-1 reversal | NOMO-1 viab | ROS inducer
COc1cc(C(Nc2ccccn2)c2cc(Cl)c3cccnc3c2O)cc(Br)c1O (centres undefined) | . | 48 | .
C[C@H](CO)N1C[C@H](C)[C@H](CN(C)CC2CCCCC2)Oc2ccc(NC(=O)Nc3ccccc3)cc2CC1=O | . | 106* | -11
C[C@@H]1CN([C@H](C)CO)C(=O)c2cc(NC(=O)Nc3ccc(F)cc3)ccc2O[C@@H]1CN(C)C(=O)Nc1ccc(C(F)(F)F)cc1 | -2 | 48 | 35
Cc1nc2c3ccccc3n3c(CCCC(=O)NC4CCCCC4)nnc3n2n1 | . | . | -5
C[C@@H]1CN([C@@H](C)CO)C(=O)c2cc(NC(=O)Nc3ccc(C(F)(F)F)cc3)ccc2O[C@H]1CN(C)C(=O)Nc1ccc(F)cc1 | . | 39 | -4
COc1ccccc1N(CC(=O)N(C)Cc1ccccc1)S(C)(=O)=O | . | . | -13
COc1ccc(NC(=O)C2(C)c3ccccc3-c3ccccc32)cc1 | . | . | -3
Cc1cccc(NC(c2ccccc2)c2ccc3ccc(C)nc3c2O)n1 (centres undefined) | . | 102* | .
COCCN(C(=S)Nc1cc(F)cc(F)c1)C1CCN(C(C)=O)CC1 | . | . | 13
